# In the library only some 7.1% were active in any assay of this set; here they are far more common.
# PTK2B oligo ant: antagonists of human Pyk2 oligomerization | Q14289 | Q293 cells, Pyk2 FERM NanoBiT luminescence; hits give low values | z-score (the deposit names both 25 µM and 10 µM) | 99,000 tested, 0.83% active;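 active = Z-score of -3 or lower, scaled per plate to the spread of control and sample wells; inactive = z-score above -3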;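 also: negative z-score means lost luminescence so less FERM oligomerization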
# Cav32 inh: inhibitors of human Cav3.2 T-type calcium channel; B-score at 10 µM; O95180; Cav3.2-expressing cells, Fluo-4 calcium fluorescence FDSS; hits give low values; 100,000 tested, 4% active;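 active = single-dose well whose peak fluorescence ratio is a statistical outlier from its plate by either plate-standardised score or position-corrected B-score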
# M1 ag: agonists of M1 muscarinic receptor; CHO-M1 cells, Fluo-4 calcium fluorescence, agonist mode; hits give high values; B-score at 10 µM; 64,000 tested, 3% active;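 active = fluorescence rise, raw or as B-score row- and column-corrected plate score, outside the 99.7% band of its plate's samples, either direction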
# M1 antagonist: M1 muscarinic receptor (rat) antagonism; CHO-M1 cells, Fluo-4 calcium, ACh EC80 antagonist mode; hits give low values; B-score at 10 µM; 64,000 tested, 3.4% active;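 active = calcium fluorescence response, raw or row-and-column corrected B-score, differing from the plate sample mean either way at a set confidence level, mostly lower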
# Target sequence (P08482 whole entry, looked up): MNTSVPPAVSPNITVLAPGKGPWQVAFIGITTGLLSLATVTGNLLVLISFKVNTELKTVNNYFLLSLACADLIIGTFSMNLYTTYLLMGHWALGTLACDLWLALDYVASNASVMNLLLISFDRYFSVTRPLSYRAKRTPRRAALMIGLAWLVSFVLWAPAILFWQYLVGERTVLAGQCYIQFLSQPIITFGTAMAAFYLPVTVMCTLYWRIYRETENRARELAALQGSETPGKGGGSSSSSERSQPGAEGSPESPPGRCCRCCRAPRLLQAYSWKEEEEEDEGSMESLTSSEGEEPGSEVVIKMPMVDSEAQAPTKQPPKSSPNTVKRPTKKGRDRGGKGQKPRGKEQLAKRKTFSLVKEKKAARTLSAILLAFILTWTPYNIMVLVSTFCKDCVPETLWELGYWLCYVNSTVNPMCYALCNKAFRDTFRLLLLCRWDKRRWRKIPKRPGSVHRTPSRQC
# Starred values were filed as active, the others as inactive; nt = no result given.
SMILES,PTK2B oligo ant,Cav32 inh,M1 ag,M1 antagonist
O=C(N/N=C/c1ccc(Cl)cc1)Nc1ccccc1,0.6,-6.5*,nt,nt
CCCCN1CNC(=S)N(Cc2ccccc2)C1,1.8,nt,nt,nt
COc1ccc([C@H]2/C=C\CN(S(=O)(=O)c3ccc4ccccc4c3)[C@@H](C)C(=O)N2Cc2ccc(F)cc2)cc1,nt,-2.1,nt,nt
C=CCN1C(=O)C(C)(C)Nc2ccccc21,-0.71,0.42,-0.36,0.069
O=C(c1ccco1)N1CCN(c2ccc(Cl)c(Cl)c2)CC1,-0.99,-4.1*,2.7,-0.44
CCOCCCn1c(=NC(=O)c2cccnc2)c(C(=O)OCC)cc2c(=O)n3ccccc3nc21,-0.1,4.2*,1.3,-0.55
COc1ccc(-n2c(Cc3cccn3C)nnc2SCC(=O)Nc2cc(Cl)ccc2OC)cc1,nt,-7.5*,1.5,0.26
O=C(O)CCC(=O)N1CCc2cc(S(=O)(=O)NC3CCCC3)ccc21,0.56,-4.2,-0.77,nt
O=C(CN1CCN(S(=O)(=O)c2ccccc2)CC1)Nc1cccc(C(F)(F)F)c1,-0.84,-7.7*,-0.48,0.041
COC(=O)C1=C(C)NC(=O)/C1=C\c1cc(C)n(-c2c(C)cccc2C)c1C,-0.74,-0.79,nt,nt
COc1ccccc1S(=O)(=O)Cc1ccc(C(=O)NCc2cccs2)o1,-0.06,-0.24,0.026,2.2*
O=C(Cn1c(=O)n(CCCC(=O)NC2CCCC2)c(=O)c2ccccc21)NCCC1=CCCCC1,0.18,nt,0.84,0.16
O=C(c1ccc(Cn2c(=O)[nH]c3ccccc3c2=O)cc1)N1CCN(c2ccc(F)cc2)CC1,0.91,-9*,1.2,0.032
O=C(c1cnn2c(C(F)(F)F)cc(-c3cccs3)nc12)N1CCN(C(c2ccccc2)c2ccccc2)CC1,-1.4,-4.2*,nt,nt
CCN(CC(=O)Nc1ccc2c(c1)OC(F)(F)O2)Cc1nc2ccccc2c(=O)[nH]1,-3.9*,-1.6,nt,nt
Cc1snc(S(=O)(=O)/C(C#N)=N/Nc2ccc(C(F)(F)F)cc2)c1C#N,-2.9,-6.4*,nt,nt
COc1ccc2c3c(cccc13)NN=C2C,nt,nt,0.6,-0.078
O=C(COc1ccccc1)Nc1nnc(-c2ccc(Cl)s2)o1,nt,-4.8*,0.93,1.1
COc1ccccc1C(=O)Nc1ncc2c(n1)CC(c1ccco1)CC2=O (centres undefined),-0.41,-0.16,0.093,1.3
CC(NC(=O)CSc1nc2sc3c(c2c(=O)n1-c1ccccc1)CCCC3)c1ccccc1 (centres undefined),-1.9,-6.5*,nt,nt
COc1ccc(CNC(=O)C/C(C)=N/NC(=O)C(c2ccccc2)c2ccccc2)cc1,-0.2,-4.2*,nt,nt
CCOC(=O)c1oc2ccccc2c1CN1CCN(C(=O)c2ccccc2)CC1,nt,-0.85,0.5,0.58
CCCC(=O)NC(C)c1nc(-c2ccc(C)cc2)no1 (centres undefined),nt,0.49,nt,nt
Clc1cccc(N/N=C(\Cc2nc3ccccc3[nH]2)c2ccccc2)c1,-2.9,nt,nt,nt
O=C(Cc1ccccc1)NC(NCCc1ccccc1)C(Cl)(Cl)Cl (centres undefined),-0.53,-10*,nt,nt
SMILES,PTK2B oligo ant,Cav32 inh,M1 ag,M1 antagonist
COc1ccccc1NC(=S)N(Cc1ccco1)Cc1cc2cc(C)c(C)cc2[nH]c1=O,-0.52,nt,nt,nt
CN(C(=S)NC(=O)CCCOc1ccc(Cl)cc1Cl)c1ccccc1,0.05,-3.7*,nt,nt
Cc1ccc(-c2cc(C(F)F)n3ncc(C(=O)N4CCN(c5ccccn5)CC4)c3n2)cc1,nt,-5.3*,0.55,0.065
O=C(COC(=O)c1cc(S(=O)(=O)N2CCOCC2)ccc1Cl)Nc1ccc2c(c1)OCO2,0.38,0.081,0.2,0.66
O=C(NCc1ccc2c(c1)OCO2)c1ccc(CN2CCc3ccccc3C2)cc1,1.6,-5.3*,nt,nt
CCOc1ccc(NC(=O)c2oc3ccccc3c2NC(=O)C2CC2)cc1,nt,nt,-0.06,0.049
CCCCn1c(=N)n(CC(=O)c2ccco2)c2ccccc21,0.98,nt,nt,nt
CCOc1ccc(N2C(=O)CC(n3ccc(C)n3)C2=O)cc1 (centres undefined),-0.36,0.78,nt,nt
Clc1cccc(Cl)c1COc1ccccn1,-0.49,-0.2,0.16,-0.019
COc1ccc(-c2cc(C(F)(F)F)c3c(=O)n(-c4ccccc4)[nH]c3n2)cc1,-4.1*,-0.37,nt,nt
CC1=CC(C)(C)n2c(O)c(N=N)c3cc(C)cc1c32,-0.66,nt,nt,nt
CCN(CCCNC(=O)CCCn1c(=O)[nH]c2ccccc2c1=O)c1cccc(C)c1,0.02,-5.5*,0.75,-1.1
CC1CCCCC12NC(=O)N(CC(=O)NC(=O)Nc1ccc3c(c1)OCCO3)C2=O (centres undefined),-3.6*,0.26,nt,nt
CC[n+]1c(/C=C/C=C/N(C(C)=O)c2ccccc2)sc2ccccc21,0.05,-4.6*,nt,nt
COc1ccccc1Nc1ncccc1C(=O)NCc1ccccc1,-1.8,0.66,nt,nt

# Source: PubChem BioAssay (several laboratories)
